{
  "source": "PubChem BioAssay (NCI)",
  "note": "The panel holds about 83,000 compounds, 20% with a hit somewhere; the sample as a whole holds those more often.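 For each line, cells grew in 96-well plates with the test compound present at a single concentration for 48 hours.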 A number with no mark means an inactive call. Active and inactive are the calls of the source. Rule for the calls: active = growth percent below 10; inactive = the rest.",
  "data": [
    {"system": "MDA-MB-468 breast", "assay": "NCI-60 one-dose screen, 48 h (100 = growth as untreated, 0 = no growth, -100 = all killed)", "conditions": "10 µM unless noted", "values": [
      {"smiles": "CC1(C)CC[C@]2(C(=O)NCCCCCCN(CCCN)CCCN)CC[C@]3(C)C(=CC[C@@H]4[C@@]5(C)CC[C@H](O)C(C)(C)[C@@H]5CC[C@]43C)[C@@H]2C1", "growth": "98.6%"},
      {"smiles": "COc1ccc(-c2nc(SCC(=O)c3ccc(Br)cc3)[nH]c(=O)c2C#N)cc1", "growth": "100%"},
      {"smiles": "COc1cc(/C=C/C(=O)/C=C/c2ccc(-n3ccnc3)cc2)ccc1O", "growth": "37.8%"},
      {"smiles": "O=C1/C(=C/c2ccc(Oc3ccccc3)cc2)N=C(c2ccccc2)N1CCc1cccs1", "growth": "108%"},
      {"smiles": "Nc1cc2c(cc1Cl)C(=O)c1ccccc1C2=O", "growth": "70.2%"},
      {"smiles": "CSc1nc(N)c2c(n1)N(C)C=NS2(=O)=O", "growth": "107%"},
      {"smiles": "c1ccc2c(c1)oc1c3cccnc3ccc21", "growth": "-62% (active)"},
      {"smiles": "O=C1C=Cc2ccccc2/C1=C/c1nc(-c2ccccc2)oc1O", "growth": "88.6%"},
      {"smiles": "CC(C)(C)n1nnnc1C(Nc1cccc2c1OCO2)c1cc2cccc3ccc4cccc1c4c32", "note": "(configuration not stated)", "growth": "51.7%"},
      {"smiles": "Cc1c[nH]c(=O)n(Cc2nnc(CCC(=O)c3nc4ccccc4[nH]3)o2)c1=O", "growth": "-1.54% (active)"},
      {"smiles": "O=C1Cc2c(sc3c(F)cccc23)C(c2ccccc2[N+](=O)[O-])N1", "note": "(configuration not stated)", "growth": "86.9%"},
      {"smiles": "CC1(C)[C@@H](O)CC[C@]2(C)[C@H]3CC[C@@H]4[C@H]5[C@H](C(=O)/C=C\\c6ccccn6)CC[C@]5(O)CC[C@@]4(C)[C@]3(C)CC[C@@H]12", "growth": "23.8%"}
    ]}
  ]
}
